Consider 153 variants from a collection of fitness landscapes (doi:10.1126/science.1257360).

Whole data set: some 140,000 sequences, median “enrichment ratio after two sorts for PhoP signalling” near 0, cut for the highest 2% near 11. The full list was thinned out, with the highest values kept by preference.

B1: PhoQ; a variant is named by its letters at X, in order, P23837 (parent)
chain: MKKLLRLFFPLSLRVRFLLATAAVVLVLSLAYGMVALIGYSVSFDKTTFRLLRGESNLFYTLAKWENNKLHVELPENIDKQSPTMTLIYDENGQLLWAQRDVPWLMKMIQPDWLKSNGFHEIEADVNDTSLLLSGDHSIQQQLQEVREDDDDAEMTHSVAVNVYPATSRMPKLTIVVVDTIPVELKSSYMVWSWFIYVLSANLLLVIPLLWVAAWWSLRPIEALAKEVRELEEHNRELLNPATTRELTSLVRNLNRLLKSERERYDKYRTTLTDLTHSLKTPLXXLQXXLRSLRSEKMSVSDAEPVMLEQISRISQQIGYYLHRASMRGGTLLSRELHPVAPLLDNLTSALNKVYQRKGVNISLDISPEISFVGEQNDFVEVMGNVLDNACKYCLEFVEISARQTDEHLYIVVEDDGPGIPLSKREVIFDRGQRVDTLRPGQGVGLAVAREITEQYEGKIVAGESMLGGARMEVIFGRQHSAPKDE

Variants of B1 are the subject of this assay. As to the kind of experiment: enrichment ratio after two sorts for PhoP signalling (ratio (wild type AVST 3.29)); higher = more functional. Conditions: with PhoP (E. coli).
Regarding SQTM, the enrichment ratio turned out to be 6.18.

Regarding SICE, the enrichment ratio is 1.33.

As for SICI, the enrichment ratio turned out to be 21.

Regarding DMMP, the enrichment ratio was not above 0.25.

With NRRM, the enrichment ratio is not above 0.25.

As for YLRW, the enrichment ratio is not above 0.25.

Turning to TKFH, the enrichment ratio is not above 0.25.

Consider LSNL, for which the enrichment ratio was not above 0.25.

Consider EACR, for which the enrichment ratio is not above 0.25.

For HEFW, the enrichment ratio was not above 0.25.

Turning to LKYV, the enrichment ratio was not above 0.25.

With SICA, the enrichment ratio was determined as 8.12.

Consider WLTM, for which the enrichment ratio is not above 0.25.

As for KYAM, the enrichment ratio was not above 0.25.

As to SLTM, the enrichment ratio amounted to 12.5.

As for KYCS, the enrichment ratio was not above 0.25.

As to SIMD, the enrichment ratio was determined as 4.7.

For SSVM, the enrichment ratio was 17.6.

In the case of TSVM, the enrichment ratio was found to be 3.12.

As to KSVM, the enrichment ratio was not above 0.25.

For the variant SIAM, the enrichment ratio came out at 20.8.

As to PLTM, the enrichment ratio is not above 0.25.

SICS: the enrichment ratio came to 16.9.

Take DEHQ: the enrichment ratio is not above 0.25.

On to SHVQ, for which the enrichment ratio was not above 0.25.

Take KNSF: the enrichment ratio is not above 0.25.

For the variant EDWM, the enrichment ratio is not above 0.25.

In the case of PVLM, the enrichment ratio is not above 0.25.

Consider SICG, for which the enrichment ratio worked out at 22.

Take SIGM: the enrichment ratio was determined as 9.86.

For WICG, the enrichment ratio was not above 0.25.

As for FICK, the enrichment ratio is not above 0.25.

For the variant SICK, the enrichment ratio was 14.6.

With VLTM, the enrichment ratio is not above 0.25.

In the case of LLTM, the enrichment ratio was not above 0.25.

Take FIGM: the enrichment ratio was not above 0.25.

As for KYCG, the enrichment ratio was not above 0.25.

Regarding SIWM, the enrichment ratio was not above 0.25.

On to TLTM, for which the enrichment ratio came out at 19.

For FICM, the enrichment ratio was 12.9.

Turning to NHYV, the enrichment ratio was not above 0.25.

For the variant EHWN, the enrichment ratio is not above 0.25.

Consider HWKG, for which the enrichment ratio was not above 0.25.

As for HYVN, the enrichment ratio is not above 0.25.

For the variant FNKS, the enrichment ratio was not above 0.25.

Turning to WKFR, the enrichment ratio was not above 0.25.

For the variant VMIH, the enrichment ratio was not above 0.25.

As for FQCV, the enrichment ratio is not above 0.25.

Consider SITM, for which the enrichment ratio is 22.9.

As to SIRL, the enrichment ratio was not above 0.25.

In the case of KYCL, the enrichment ratio was not above 0.25.

Take TTTM: the enrichment ratio was 19.4.

For YTTM, the enrichment ratio was 8.49.

SICL: the enrichment ratio is 11.3.

SICM: the enrichment ratio worked out at 14.4.

As for KYTM, the enrichment ratio is not above 0.25.

As for KYCM, the enrichment ratio was not above 0.25.

As to GTTM, the enrichment ratio came out at 4.35.

Take SRTM: the enrichment ratio was determined as 1.44.

In the case of WICM, the enrichment ratio is not above 0.25.

With NSAY, the enrichment ratio was not above 0.25.

As for MERT, the enrichment ratio is not above 0.25.

For IMPC, the enrichment ratio is not above 0.25.

For AHIW, the enrichment ratio is not above 0.25.

As for YHGK, the enrichment ratio is not above 0.25.

Turning to MHLE, the enrichment ratio is not above 0.25.

Turning to TWGP, the enrichment ratio was not above 0.25.

GSVG: the enrichment ratio was not above 0.25.

In the case of SICQ, the enrichment ratio was determined as 27.6.

Consider KYPM, for which the enrichment ratio was not above 0.25.

As for SIGQ, the enrichment ratio was found to be 10.4.

In the case of SIPM, the enrichment ratio stood at 19.8.

As for QETM, the enrichment ratio was not above 0.25.

As for SIPA, the enrichment ratio stood at 0.817.

On to LTTM, for which the enrichment ratio was not above 0.25.

In the case of STTM, the enrichment ratio came to 14.3.

As to KYCQ, the enrichment ratio is not above 0.25.

As for VWYY, the enrichment ratio is not above 0.25.

With EDMQ, the enrichment ratio is not above 0.25.

As to VNHC, the enrichment ratio is not above 0.25.

As for AYRQ, the enrichment ratio was not above 0.25.

Regarding YGPP, the enrichment ratio was not above 0.25.

With IQKL, the enrichment ratio was not above 0.25.

For the variant GASY, the enrichment ratio is not above 0.25.

As for SPIT, the enrichment ratio was not above 0.25.

As to AGYW, the enrichment ratio was not above 0.25.

For the variant SSLH, the enrichment ratio was 11.4.

For the variant ITLH, the enrichment ratio is not above 0.25.

With SELH, the enrichment ratio stood at 19.4.

Regarding KSLH, the enrichment ratio is not above 0.25.

In the case of SRLH, the enrichment ratio is not above 0.25.

As for NSLH, the enrichment ratio was not above 0.25.

For the variant SYLH, the enrichment ratio is 0.355.

As to LTLH, the enrichment ratio is not above 0.25.

For the variant STLH, the enrichment ratio was 12.2.

KYLH: the enrichment ratio was not above 0.25.

In the case of SPLH, the enrichment ratio is not above 0.25.

Regarding ATLH, the enrichment ratio was found to be 11.5.

For the variant ASPV, the enrichment ratio was 0.706.

On to LLVM, for which the enrichment ratio is not above 0.25.

Consider PRDH, for which the enrichment ratio is not above 0.25.

For the variant IQGR, the enrichment ratio was not above 0.25.

Consider RVGK, for which the enrichment ratio was not above 0.25.

In the case of TQAC, the enrichment ratio came out at 4.85.

VIMQ: the enrichment ratio was not above 0.25.

With WTKP, the enrichment ratio is not above 0.25.

Take ENII: the enrichment ratio is not above 0.25.

GTLH: the enrichment ratio amounted to 8.02.

In the case of TTLH, the enrichment ratio was 19.7.

Consider YTLH, for which the enrichment ratio came out at 0.617.

For MYEQ, the enrichment ratio is not above 0.25.

In the case of QELV, the enrichment ratio is not above 0.25.

As to SELV, the enrichment ratio came to 19.5.

As to YGLT, the enrichment ratio was found to be 7.13.

For EQLV, the enrichment ratio is not above 0.25.

For the variant YGLA, the enrichment ratio was found to be 12.8.

Regarding TQLV, the enrichment ratio was found to be 26.3.

In the case of SILV, the enrichment ratio worked out at 2.22.

As for YGLS, the enrichment ratio turned out to be 7.31.

With SLLV, the enrichment ratio worked out at 6.62.

For NELV, the enrichment ratio is 2.93.

For the variant NQLV, the enrichment ratio was not above 0.25.

As to TELV, the enrichment ratio is 25.1.

As for WPNN, the enrichment ratio is not above 0.25.

As to YKHG, the enrichment ratio was not above 0.25.

For the variant AFWQ, the enrichment ratio was not above 0.25.

Take GIFI: the enrichment ratio was not above 0.25.

With TQRG, the enrichment ratio is not above 0.25.

Consider LAFQ, for which the enrichment ratio worked out at 2.23.

Take NEYD: the enrichment ratio is not above 0.25.

As for EVIK, the enrichment ratio was not above 0.25.

In the case of QFDL, the enrichment ratio is not above 0.25.

Turning to MRMI, the enrichment ratio is not above 0.25.

As for SINK, the enrichment ratio was determined as 1.25.

Regarding RMYK, the enrichment ratio is not above 0.25.

For ATLV, the enrichment ratio stood at 12.7.

For the variant FTLV, the enrichment ratio stood at 10.2.

In the case of MFLV, the enrichment ratio was not above 0.25.

For GTLV, the enrichment ratio worked out at 7.85.

With YTLV, the enrichment ratio stood at 15.7.

Turning to CTLV, the enrichment ratio amounted to 0.326.

Consider TTLV, for which the enrichment ratio was found to be 17.9.

As to MIHK, the enrichment ratio is not above 0.25.

On to ITLV, for which the enrichment ratio worked out at 7.88.

Take MILV: the enrichment ratio is 13.

For YYLV, the enrichment ratio was not above 0.25.

As to LTLV, the enrichment ratio is 1.55.

As to FHSF, the enrichment ratio is not above 0.25.

HDGN: the enrichment ratio was not above 0.25.

Regarding TQVH, the enrichment ratio was 8.69.

LPSI: the enrichment ratio was not above 0.25.

Take ANRW: the enrichment ratio is not above 0.25.

For the variant MCHW, the enrichment ratio is not above 0.25.
